Residue numbers refer to the chain shown, from its start.
Assays:
Assay in all cases: PBM; 200 nM protein, PBS
Conditions in all cases: dsDNA, one strand shown
HOXB4 [1] = target: HOXB4 (Homo sapiens, UniProt P17483 148-234)
VENTX [2] = target: T1, VENTX (Homo sapiens, UniProt O95231 78-163, R121Q)
T1 sequence: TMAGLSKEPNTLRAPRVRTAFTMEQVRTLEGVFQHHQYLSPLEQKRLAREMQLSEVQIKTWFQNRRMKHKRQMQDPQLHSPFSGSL

ALX4 = ALX4 (Homo sapiens, UniProt Q9H161 200-286)
PAX4 [3] = target: T2, PAX4 (Homo sapiens, UniProt O43316 9-242, R200K)
T2 sequence: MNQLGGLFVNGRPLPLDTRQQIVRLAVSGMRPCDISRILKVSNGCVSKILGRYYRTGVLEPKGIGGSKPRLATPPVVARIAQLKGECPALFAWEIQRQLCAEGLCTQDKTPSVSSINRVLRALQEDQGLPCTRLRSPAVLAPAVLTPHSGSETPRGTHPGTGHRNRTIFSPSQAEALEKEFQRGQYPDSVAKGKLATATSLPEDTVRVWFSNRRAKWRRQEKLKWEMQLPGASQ

PRRX1 [4] = target: PRRX1 (Homo sapiens, UniProt P54821 80-166, F113S)
Chain of PRRX1 (Homo sapiens, UniProt P54821 80-166, F113S) (P54821 80-166 F113S): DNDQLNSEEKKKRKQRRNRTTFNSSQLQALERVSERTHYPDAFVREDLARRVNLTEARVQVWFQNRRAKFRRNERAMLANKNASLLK

VENTX [5] = target: T3, VENTX (Homo sapiens, UniProt O95231 78-163, Y115F)
T3 sequence: T1 sequence with Y38F, Q44R

HOXB6 = HOXB6 (Homo sapiens, UniProt P17509 132-218, K202E)
Chain of HOXB6 (P17509 132-218 K202E): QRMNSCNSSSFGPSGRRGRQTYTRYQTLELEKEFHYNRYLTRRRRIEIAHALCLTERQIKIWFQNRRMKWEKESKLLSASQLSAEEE

HOXA2 [6] = target: HOXA2 (Homo sapiens, UniProt O43364 129-215, R185T)
Chain of HOXA2 (Homo sapiens, UniProt O43364 129-215, R185T) (O43364 129-215 R185T): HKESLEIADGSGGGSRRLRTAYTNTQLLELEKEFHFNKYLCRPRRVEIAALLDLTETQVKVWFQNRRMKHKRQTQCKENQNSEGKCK

HOXA4 [7] = target: HOXA4 (Homo sapiens, UniProt Q00056 201-287, R217L)
Chain of HOXA4 (Homo sapiens, UniProt Q00056 201-287, R217L) (Q00056 201-287 R217L): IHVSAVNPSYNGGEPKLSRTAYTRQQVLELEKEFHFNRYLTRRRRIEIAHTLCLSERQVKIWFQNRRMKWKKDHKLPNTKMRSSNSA

HOXB4 [8] = target: HOXB4 (Homo sapiens, UniProt P17483 148-234, V174I)
Chain of HOXB4 (Homo sapiens, UniProt P17483 148-234, V174I) (P17483 148-234 V174I): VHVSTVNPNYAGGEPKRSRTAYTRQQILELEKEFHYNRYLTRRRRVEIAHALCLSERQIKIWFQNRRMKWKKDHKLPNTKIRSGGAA

PAX4 [9] = target: T4, PAX4 (Homo sapiens, UniProt O43316 9-242, R200Q)
T4 sequence: T2 sequence with K192Q

HOXA2 [10] = target: HOXA2 (Homo sapiens, UniProt O43364 129-215, R185K)
Chain of HOXA2 (Homo sapiens, UniProt O43364 129-215, R185K) (O43364 129-215 R185K): as the sequence (O43364 129-215 R185T) above, with T57K counted along it

PAX4 [11] = target: T5, PAX4 (Homo sapiens, UniProt O43316 9-242, F177V)
T5 sequence: T2 sequence with F169V, K192R

MSX2 [12] = target: MSX2 (Homo sapiens, UniProt P35548 130-214)
Chain of MSX2 (Homo sapiens, UniProt P35548 130-214) (P35548 130-214): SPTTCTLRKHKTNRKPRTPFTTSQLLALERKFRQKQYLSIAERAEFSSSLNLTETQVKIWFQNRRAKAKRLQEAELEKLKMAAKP

PAX4 [13] = target: T6, PAX4 (Homo sapiens, UniProt O43316 9-242, F177Y)
T6 sequence: T2 sequence with F169Y, K192R

MSX2 [14] = target: MSX2 (Homo sapiens, UniProt P35548 130-214, F161Y)
Chain of MSX2 (Homo sapiens, UniProt P35548 130-214, F161Y) (P35548 130-214 F161Y): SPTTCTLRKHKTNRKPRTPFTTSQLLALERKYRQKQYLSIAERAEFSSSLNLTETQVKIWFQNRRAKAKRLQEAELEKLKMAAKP

VAX1 [15] = target: VAX1 (Homo sapiens, UniProt Q5SQQ9 86-172, T142I)
Chain of VAX1 (Homo sapiens, UniProt Q5SQQ9 86-172, T142I) (Q5SQQ9 86-172 T142I): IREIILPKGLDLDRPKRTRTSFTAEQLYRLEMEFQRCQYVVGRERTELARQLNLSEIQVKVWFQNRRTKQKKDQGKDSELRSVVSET

HOXA4 [16] = target: HOXA4 (Homo sapiens, UniProt Q00056 201-287, W262F)
Chain of HOXA4 (Homo sapiens, UniProt Q00056 201-287, W262F) (Q00056 201-287 W262F): as the sequence (Q00056 201-287 R217L) above, with L17R, W62F counted along it

PRRX1 [17] = target: PRRX1 (Homo sapiens, UniProt P54821 80-166)
Chain of PRRX1 (Homo sapiens, UniProt P54821 80-166) (P54821 80-166): as the sequence (P54821 80-166 F113S) above, with S34F counted along it

VAX1 [18] = target: VAX1 (Homo sapiens, UniProt Q5SQQ9 86-172, K157R)
Chain of VAX1 (Homo sapiens, UniProt Q5SQQ9 86-172, K157R) (Q5SQQ9 86-172 K157R): as the sequence (Q5SQQ9 86-172 T142I) above, with I57T, K72R counted along it

Chain of HOXB4 (Homo sapiens, UniProt P17483 148-234) (P17483 148-234): as the sequence (P17483 148-234 V174I) above, with I27V counted along it
Chain of ALX4 (Q9H161 200-286): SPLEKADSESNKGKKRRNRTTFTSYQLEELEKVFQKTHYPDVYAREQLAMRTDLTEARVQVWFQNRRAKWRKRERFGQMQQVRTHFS

Sequence	binding signal (HOXB4 [1])	binding signal (VENTX [2])	binding signal (ALX4)	binding signal (PAX4 [3])	binding signal (PRRX1 [4])	binding signal (VENTX [5])	binding signal (HOXB6)	binding signal (HOXA2 [6])	binding signal (HOXA4 [7])	binding signal (HOXB4 [8])	binding signal (PAX4 [9])	binding signal (HOXA2 [10])	binding signal (PAX4 [11])	binding signal (MSX2 [12])	binding signal (PAX4 [13])	binding signal (MSX2 [14])	binding signal (VAX1 [15])	binding signal (HOXA4 [16])	binding signal (PRRX1 [17])	binding signal (VAX1 [18])
GATAATTA	13.8 upbm affinity estimate (log intensity, higher = more binding, comparable within an allelic series)	12.5 upbm affinity estimate (log intensity, higher = more binding, comparable within an allelic series)	14.4 upbm affinity estimate (log intensity, higher = more binding, comparable within an allelic series)	12 upbm affinity estimate (log intensity, higher = more binding, comparable within an allelic series)	12 upbm affinity estimate (log intensity, higher = more binding, comparable within an allelic series)	12.3 upbm affinity estimate (log intensity, higher = more binding, comparable within an allelic series)	10.2 upbm affinity estimate (log intensity, higher = more binding, comparable within an allelic series)	13.9 upbm affinity estimate (log intensity, higher = more binding, comparable within an allelic series)	13.1 upbm affinity estimate (log intensity, higher = more binding, comparable within an allelic series)	14.5 upbm affinity estimate (log intensity, higher = more binding, comparable within an allelic series)	12.4 upbm affinity estimate (log intensity, higher = more binding, comparable within an allelic series)	13.8 upbm affinity estimate (log intensity, higher = more binding, comparable within an allelic series)	10.8 upbm affinity estimate (log intensity, higher = more binding, comparable within an allelic series)	14.1 upbm affinity estimate (log intensity, higher = more binding, comparable within an allelic series)	11.3 upbm affinity estimate (log intensity, higher = more binding, comparable within an allelic series)	13.7 upbm affinity estimate (log intensity, higher = more binding, comparable within an allelic series)	13.8 upbm affinity estimate (log intensity, higher = more binding, comparable within an allelic series)	12.6 upbm affinity estimate (log intensity, higher = more binding, comparable within an allelic series)	13.7 upbm affinity estimate (log intensity, higher = more binding, comparable within an allelic series)	13.7 upbm affinity estimate (log intensity, higher = more binding, comparable within an allelic series)
GGTAATTA	13.7 upbm affinity estimate (log intensity, higher = more binding, comparable within an allelic series)	12.6 upbm affinity estimate (log intensity, higher = more binding, comparable within an allelic series)	14.4 upbm affinity estimate (log intensity, higher = more binding, comparable within an allelic series)	12 upbm affinity estimate (log intensity, higher = more binding, comparable within an allelic series)	11.6 upbm affinity estimate (log intensity, higher = more binding, comparable within an allelic series)	12.6 upbm affinity estimate (log intensity, higher = more binding, comparable within an allelic series)	10.4 upbm affinity estimate (log intensity, higher = more binding, comparable within an allelic series)	14.1 upbm affinity estimate (log intensity, higher = more binding, comparable within an allelic series)	13.2 upbm affinity estimate (log intensity, higher = more binding, comparable within an allelic series)	14.4 upbm affinity estimate (log intensity, higher = more binding, comparable within an allelic series)	12.4 upbm affinity estimate (log intensity, higher = more binding, comparable within an allelic series)	14.1 upbm affinity estimate (log intensity, higher = more binding, comparable within an allelic series)	10.7 upbm affinity estimate (log intensity, higher = more binding, comparable within an allelic series)	14.2 upbm affinity estimate (log intensity, higher = more binding, comparable within an allelic series)	11.1 upbm affinity estimate (log intensity, higher = more binding, comparable within an allelic series)	13.8 upbm affinity estimate (log intensity, higher = more binding, comparable within an allelic series)	14.1 upbm affinity estimate (log intensity, higher = more binding, comparable within an allelic series)	12.8 upbm affinity estimate (log intensity, higher = more binding, comparable within an allelic series)	13.5 upbm affinity estimate (log intensity, higher = more binding, comparable within an allelic series)	14.2 upbm affinity estimate (log intensity, higher = more binding, comparable within an allelic series)
GTAATTAC	13.7 upbm affinity estimate (log intensity, higher = more binding, comparable within an allelic series)	12.4 upbm affinity estimate (log intensity, higher = more binding, comparable within an allelic series)	14.3 upbm affinity estimate (log intensity, higher = more binding, comparable within an allelic series)	12 upbm affinity estimate (log intensity, higher = more binding, comparable within an allelic series)	11.5 upbm affinity estimate (log intensity, higher = more binding, comparable within an allelic series)	12.4 upbm affinity estimate (log intensity, higher = more binding, comparable within an allelic series)	10.4 upbm affinity estimate (log intensity, higher = more binding, comparable within an allelic series)	14.1 upbm affinity estimate (log intensity, higher = more binding, comparable within an allelic series)	13.2 upbm affinity estimate (log intensity, higher = more binding, comparable within an allelic series)	14.4 upbm affinity estimate (log intensity, higher = more binding, comparable within an allelic series)	12.5 upbm affinity estimate (log intensity, higher = more binding, comparable within an allelic series)	14.3 upbm affinity estimate (log intensity, higher = more binding, comparable within an allelic series)	10.6 upbm affinity estimate (log intensity, higher = more binding, comparable within an allelic series)	14.2 upbm affinity estimate (log intensity, higher = more binding, comparable within an allelic series)	11.1 upbm affinity estimate (log intensity, higher = more binding, comparable within an allelic series)	13.9 upbm affinity estimate (log intensity, higher = more binding, comparable within an allelic series)	13.9 upbm affinity estimate (log intensity, higher = more binding, comparable within an allelic series)	12.5 upbm affinity estimate (log intensity, higher = more binding, comparable within an allelic series)	13.5 upbm affinity estimate (log intensity, higher = more binding, comparable within an allelic series)	13.9 upbm affinity estimate (log intensity, higher = more binding, comparable within an allelic series)
CGTAATTA	13.5 upbm affinity estimate (log intensity, higher = more binding, comparable within an allelic series)	12.2 upbm affinity estimate (log intensity, higher = more binding, comparable within an allelic series)	14.2 upbm affinity estimate (log intensity, higher = more binding, comparable within an allelic series)	11.9 upbm affinity estimate (log intensity, higher = more binding, comparable within an allelic series)	11.5 upbm affinity estimate (log intensity, higher = more binding, comparable within an allelic series)	12.3 upbm affinity estimate (log intensity, higher = more binding, comparable within an allelic series)	10.2 upbm affinity estimate (log intensity, higher = more binding, comparable within an allelic series)	13.9 upbm affinity estimate (log intensity, higher = more binding, comparable within an allelic series)	12.7 upbm affinity estimate (log intensity, higher = more binding, comparable within an allelic series)	14.3 upbm affinity estimate (log intensity, higher = more binding, comparable within an allelic series)	12.3 upbm affinity estimate (log intensity, higher = more binding, comparable within an allelic series)	14 upbm affinity estimate (log intensity, higher = more binding, comparable within an allelic series)	10.7 upbm affinity estimate (log intensity, higher = more binding, comparable within an allelic series)	14 upbm affinity estimate (log intensity, higher = more binding, comparable within an allelic series)	11.1 upbm affinity estimate (log intensity, higher = more binding, comparable within an allelic series)	13.6 upbm affinity estimate (log intensity, higher = more binding, comparable within an allelic series)	13.6 upbm affinity estimate (log intensity, higher = more binding, comparable within an allelic series)	12.3 upbm affinity estimate (log intensity, higher = more binding, comparable within an allelic series)	13.5 upbm affinity estimate (log intensity, higher = more binding, comparable within an allelic series)	13.7 upbm affinity estimate (log intensity, higher = more binding, comparable within an allelic series)

Source: PMC11006913
